In all, about 220,000 compounds went through this assay and about 2,000 (0.91%) were called active. About 2% were inconclusive and are not listed. These entries were drawn from the full list. Measured potencies and affinities stand elsewhere. Values without a mark were called inactive. No stated cut-off is given here; in the data, inconclusive means inhibition above about 80% without an active follow-up result; inactive means below that; test concentration not stated here.
Test: M. tuberculosis H37Rv growth inhibitors, H37Rv strain (AID 1626);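 further: bacteria incubated seven days before Alamar blue readout; 0% = bacteria only wells and 100% = bacteria with antibiotic wells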
Details: hits give high values, concentration not given here

SMILES | inhibition
Nc1cc(OC(=O)c2cccs2)nn1S(=O)(=O)c1ccc(F)cc1 | 5.67%
Cc1ccc(NC(=O)Cn2c(O)c(N=NC(=O)c3cc([N+](=O)[O-])ccc3O)c3ccccc32)cc1 | 45.8%
Cc1cc(N2CCN(c3ccccc3)CC2)nc(N)n1 | -2.3%
Cc1cc(Cl)nc(-n2nc(C)cc2C)n1 | -0.69%
Cc1cc(N2CCN(c3ccccc3)CC2)nc(-c2ccccc2)n1 | -10.3%
Cc1cc(C)n(-c2nc3ccccc3nc2N2CCC(C)CC2)n1 | 2.59%
O=c1cn[nH]c2ccccc12 | -1.28%
CCOc1cc(/C=N\NC(=O)C2C(=O)NCC2c2ccccc2)ccc1OC (stereo unspecified) | -8.61%
Cc1c(Br)ccc(NC(=O)CCN2C(=O)C3C4CCC(C4)C3C2=O)c1C (stereo unspecified) | -22.5%
CCOC(=O)c1c(N2C(=O)C3CC(C)=C(C)CC3C2=O)sc(C)c1C (stereo unspecified) | -1.38%
COc1ccc(NC(=O)CNc2cccc(C#N)c2)cc1Cl | -9.7%
COc1ccc(NC(=O)CNc2ccc(C#N)cc2)cc1 | -4.76%
N#Cc1ccccc1NC(=O)CNc1ccc(Cl)c(C(F)(F)F)c1 | 1.74%
COc1ccccc1NC(=O)CNc1ccc(F)c(Cl)c1 | -4.82%
Cc1noc(C)c1/C=N/Nc1ccccn1 | -11.2%
COC(=O)c1ccccc1NC(=O)c1sc(N)nc1C | -3.82%
CCC/C=C1/CCCOC(C(=O)NCc2ccccc2)(C(F)(F)F)C1 (stereo unspecified) | -24.5%
O=C(Nc1ccc(-c2csc(Nc3ccccc3)n2)cc1)c1cc([N+](=O)[O-])cc(C(F)(F)F)c1 | 50.3%
O=C(Nc1ccc(-c2csc(Nc3ccccc3)n2)cc1)c1cccc(C(F)(F)F)c1 | 14.9%
O=C(Nc1ccc(-c2csc(Nc3cccc(C(F)(F)F)c3)n2)cc1)c1ccccc1 | 0.91%
O=C(Nc1cccc(-c2csc(Nc3cccc(C(F)(F)F)c3)n2)c1)c1cc([N+](=O)[O-])cc(C(F)(F)F)c1 | -8.7%
CCOc1ccccc1N(CC(=O)NCc1ccccc1)C(=O)CCC(=O)Nc1cc(C)ccn1 | -1.77%
Cc1cc(NCCCN2CCOCC2)n2c(nc3ccccc32)c1C#N | -4.69%
CC1=C(C(=O)OC(C)C)C(c2cccs2)n2ncnc2N1 (stereo unspecified) | 7.3%
O=C(/C=C\c1ccco1)c1ccc(NC(=O)c2ccco2)cc1 | -2.87%
CC(=O)Nc1ccc(C(=O)/C=C/c2ccco2)cc1 | -0.44%

Reference: PubChem BioAssay AID1626 (SRMLSC, 2009)
